Activation factor and activity change, negative = activation data for 36 compounds are collected here from PubChem BioAssay AID434970 (Sanford-Burnham Center for Chemical Genomics, 2010).

Molecules are shown by their SMILES. About 310 (2.8%) of roughly 11,000 compounds were called active. No stated cut-off is given here; in the data, active means activity change below about -85%; inactive means the rest. For the sample, actives were picked, then their nearest neighbours and some compounds at random.

For the experiment, the system named is intestinal alkaline phosphatase [Mus musculus]. Description: activators of mouse IAP, confirmation, biochemical, luminescence, single concentration (AID 434970). The following applies: purified mouse IAP, CDP-Star luminescence, 30 min, at 10 µM; activation factor: measured here: IAP activation factor, stronger effect = higher value; activity change, negative = activation: stronger effect = lower value.
For the compound `O=c1oc2cc(OCc3ccc([N+](=O)[O-])cc3)ccc2c2c1CCCC2`, the activation factor was determined as 0.909 and the activity change, negative = activation was 9.15% (inactive).

As for `CCN(CC(=O)Nc1ccc2c(c1)OCO2)Cc1nc2ccccc2c(=O)[nH]1`, the activation factor worked out at 1.23 and the activity change, negative = activation was -23.5% (inactive).

Consider `Cn1nc(OCc2ccccc2)ccc1=O`, for which the activation factor amounted to 0.947 and the activity change, negative = activation is 5.35% (inactive).

As for `CCSc1sccc1C1C(C#N)=C(N)N(c2cccnc2)C2=C1C(=O)CCC2` (configuration not stated), the activation factor worked out at 0.703 and the activity change, negative = activation is 29.8% (inactive).

Regarding `S=C(Nc1ccc(Cl)c(Cl)c1)NC1CCN(Cc2ccccc2)CC1`, the activation factor came to 1.63 and the activity change, negative = activation is -62.7% (inactive).

On to `O=C1CCCCCN1Cc1nnc(SCc2nc3ccccc3s2)n1-c1ccccn1`, for which the activation factor was found to be 0.923 and the activity change, negative = activation is 7.7% (inactive).

On to `COCCn1c(Sc2ccccc2)nc2c1c(=O)[nH]c(=O)n2C`, for which the activation factor was determined as 1.07 and the activity change, negative = activation was -6.95% (inactive).

As to `O=C(CN1CCN(Cc2ccccc2Cl)C1=O)NCc1ccco1`, the activation factor was 0.935 and the activity change, negative = activation was 6.45% (inactive).

As to `CCOC(=O)c1ccc(N2CCN(c3ccccc3F)CC2)c(NC(=O)Nc2ccccc2)c1`, the activation factor came to 3.14 and the activity change, negative = activation is -214% (active).

As to `O=C(Nc1cc(Cl)cc(Cl)c1)C1CCC(=O)N1Cc1ccccc1Cl` (configuration not stated), the activation factor worked out at 1.71 and the activity change, negative = activation is -70.5% (inactive).

Take `COc1ccc(NC(=S)NCC2CCCO2)c(OC)c1` (configuration not stated): the activation factor was found to be 0.95 and the activity change, negative = activation was 4.95% (inactive).

Consider `O=C(Nc1ccc(Cl)cc1)N[C@@H]1c2c(ccc3ccccc23)OC[C@@H]1CO`, for which the activation factor worked out at 4.85 and the activity change, negative = activation is -385% (active).

With `C=CCn1c(SCC(=O)Nc2cc(C)ccc2OC)nnc1-c1ccco1`, the activation factor stood at 1.07 and the activity change, negative = activation is -7.4% (inactive).

Turning to `CCCCSCCCNC(=O)Nc1ccc(CC)cc1`, the activation factor was determined as 1.39 and the activity change, negative = activation is -38.9% (inactive).

Turning to `Cc1ccc2c(c1)c(C)c(C)n2CC(O)CN1CCOCC1` (configuration not stated), the activation factor was found to be 0.95 and the activity change, negative = activation is 5% (inactive).

Take `Cc1ccc(NC(=O)C2CCCNC2=O)nc1` (configuration not stated): the activation factor was determined as 0.929 and the activity change, negative = activation is 7.05% (inactive).

In the case of `O=C(N/C=C/c1ccccc1)Nc1ccc(Cl)cc1`, the activation factor came out at 2.71 and the activity change, negative = activation was -171% (active).

As to `COc1ccc(C2CC(c3ccccc3Br)=NN2c2ccc(S(N)(=O)=O)cc2)cc1` (configuration not stated), the activation factor worked out at 1.27 and the activity change, negative = activation was -26.8% (inactive).

Consider `Cc1cc(Cl)ccc1NC(=S)NCCC(c1ccccc1)c1ccccc1`, for which the activation factor amounted to 2.05 and the activity change, negative = activation was -105% (active).

For `C[C@H](CO)N1C[C@H](C)[C@@H](CN(C)C(=O)Nc2ccccc2)Oc2ccc(NC(=O)NC3CCCCC3)cc2C1=O`, the activation factor amounted to 1.47 and the activity change, negative = activation is -46.7% (inactive).

Take `Cc1ccccc1NC(=S)NCCC(c1ccccc1)c1ccccc1`: the activation factor was 1.96 and the activity change, negative = activation is -96% (active).

Regarding `Cc1ccc(CNC(=O)Nc2ccc3c(c2)N(C)C(=O)CS3)cc1`, the activation factor turned out to be 1.78 and the activity change, negative = activation is -78% (inactive).

On to `COC(=O)c1ccc(N2CCN(C)CC2)c(NC(=O)c2cc3ccccc3o2)c1`, for which the activation factor is 1.03 and the activity change, negative = activation was -3.1% (inactive).

With `O=S(=O)(NCc1cccs1)c1cccc(S(=O)(=O)N2CCCCC2)c1`, the activation factor is 0.903 and the activity change, negative = activation was 9.65% (inactive).

On to `COc1ccc(S(=O)(=O)Nc2ccccc2)cc1OC`, for which the activation factor came to 0.947 and the activity change, negative = activation is 5.35% (inactive).

For the compound `COc1cccc(NC(=O)Nc2ccc(C(C)(C)C)cc2)c1`, the activation factor turned out to be 2.18 and the activity change, negative = activation is -118% (active).

Regarding `O=C(NCc1cccs1)C(NS(=O)(=O)c1cccc2nsnc12)c1ccccc1` (configuration not stated), the activation factor came to 0.974 and the activity change, negative = activation was 2.65% (inactive).

With `CC[C@]12c3[nH]c4cc(-c5ccco5)ccc4c3CCN1C(=O)[C@@H](CC(=O)NCc1ccco1)C[C@@H]2C(=O)N1CCN(C(=O)C2CC2)CC1`, the activation factor was determined as 1.23 and the activity change, negative = activation was -22.7% (inactive).

Turning to `Cc1n[nH]c(C)c1S(=O)(=O)N1CCCC(C(=O)N2CCc3ccccc32)C1` (configuration not stated), the activation factor was 0.946 and the activity change, negative = activation was 5.45% (inactive).

On to `Fc1ccc2[nH]c3c(NCc4ccccc4)ncnc3c2c1`, for which the activation factor is 2.25 and the activity change, negative = activation is -125% (active).

Turning to `Cc1noc(C)c1S(=O)(=O)N(C)C[C@H]1Oc2ccc(NC(=O)NC3CCCCC3)cc2C(=O)N([C@H](C)CO)C[C@@H]1C`, the activation factor was determined as 1.82 and the activity change, negative = activation is -81.5% (inactive).

Regarding `CC[C@]12c3[nH]c4ccc(OC)cc4c3CCN1C(=O)C(CC(=O)NCCC1=CCCCC1)C[C@@H]2C(=O)N1CCN(C(=O)C2CC2)CC1` (some centres not stated), the activation factor came out at 1.01 and the activity change, negative = activation is -1.4% (inactive).

On to `CC(=O)Nc1ccc(Nc2nc(C)nc3c2oc2ccccc23)cc1`, for which the activation factor is 1.01 and the activity change, negative = activation is -1.3% (inactive).

As to `COc1cc2c(cc1NC(=O)Nc1ccc(C)cc1)oc1ccccc12`, the activation factor turned out to be 1.18 and the activity change, negative = activation was -18.4% (inactive).

As to `CC[C@]12c3[nH]c4ccc(OC)cc4c3CCN1C(=O)C(CC(=O)NCc1cccc(C(F)(F)F)c1)C[C@@H]2C(=O)N1CCN(C(=O)c2ccco2)CC1` (some centres not stated), the activation factor stood at 0.989 and the activity change, negative = activation is 1.05% (inactive).

In the case of `Cc1cc(Cl)cc(C)c1OCC(=O)O`, the activation factor was determined as 1.06 and the activity change, negative = activation was -5.8% (inactive).
